The values below come from ChEMBL document CHEMBL1961873, “Compounds: GSK PKIS; Assays: Nanosyn kinase panel” (2012).
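Also: each value is the mean of the inhibition measurements.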

This experiment deals with T1, Tyrosine-protein kinase Tec (Homo sapiens) (UniProt P42680).
T1 sequence (whole entry): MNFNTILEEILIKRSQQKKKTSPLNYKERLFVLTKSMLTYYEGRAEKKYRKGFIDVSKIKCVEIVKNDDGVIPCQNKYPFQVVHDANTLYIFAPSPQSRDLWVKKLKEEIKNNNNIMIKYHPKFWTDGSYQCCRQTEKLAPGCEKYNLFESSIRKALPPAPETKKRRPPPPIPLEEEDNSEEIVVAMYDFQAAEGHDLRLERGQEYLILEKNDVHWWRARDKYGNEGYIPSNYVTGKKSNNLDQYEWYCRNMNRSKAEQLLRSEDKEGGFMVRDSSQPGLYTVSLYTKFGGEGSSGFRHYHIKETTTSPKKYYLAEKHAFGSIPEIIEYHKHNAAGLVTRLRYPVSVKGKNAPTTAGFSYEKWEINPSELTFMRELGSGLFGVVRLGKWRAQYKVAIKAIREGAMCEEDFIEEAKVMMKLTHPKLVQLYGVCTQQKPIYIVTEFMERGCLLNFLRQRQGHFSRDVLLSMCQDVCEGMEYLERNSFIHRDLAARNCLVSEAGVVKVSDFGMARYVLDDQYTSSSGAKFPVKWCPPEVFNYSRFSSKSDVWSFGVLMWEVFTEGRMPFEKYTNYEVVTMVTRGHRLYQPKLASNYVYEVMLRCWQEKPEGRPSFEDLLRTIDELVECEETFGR
The note with it: at 1 µM.
`CS(=O)(=O)Nc1cccc(-c2ccc3c(NC(=O)C4CC4)n[nH]c3c2)c1`: the inhibition was determined as 3.97%.
In the case of `Cc1ccc2c(c1)/C(=N/Nc1ccc(S(N)(=O)=O)cc1)C(=O)N2`, the inhibition is 4.33%.
Regarding `O=C1Nc2ccccc2/C1=C/Nc1ccc2[nH]c(=O)[nH]c2c1`, the inhibition was 13.8%.
As to `C[C@@H](Oc1cc(-n2cnc3ccc(OC[C@@H](O)CO)cc32)sc1C(N)=O)c1ccccc1Cl`, the inhibition was -0.09%.
Turning to `Cc1cc(-c2ccccn2)cc(C)c1/C=C/c1cncc(-c2nn[nH]n2)c1`, the inhibition was found to be 12.4%.
`NS(=O)(=O)c1ccc(Nc2cc(-c3cccc(O)c3)n[nH]2)cc1`: the inhibition worked out at 5.56%.
As for `Cc1ccc(C(=O)NC2CC2)cc1-c1ccc2[nH]ncc2c1`, the figure is -3.15%; as for `COC(=O)Nc1nc2cc(Oc3ccc(NC(=O)Nc4cccc(Br)c4)cc3)ccc2[nH]1`, 3.43%.
As for `COc1ccc(-c2nn3ncccc3c2-c2ccnc(Nc3cccc(C(F)(F)F)c3)n2)cc1`, the figure is 4.73%; as for `[O-][S+]1CCN(Cc2ccc(-c3ccc4ncnc(Nc5ccc(OCc6ccccc6)c(Cl)c5)c4c3)o2)CC1`, 1.06%.
On to `CS(=O)(=O)CCNCc1nc(-c2ccc3ncnc(Nc4ccc(OCc5cccc(C(F)(F)F)c5)cc4)c3c2)cs1`, for which the inhibition is 5.07%.
Regarding `CN(C)c1cc2c(Nc3ccc4c(cnn4Cc4ccccc4)c3)ncnc2cn1`, the inhibition turned out to be 9.92%.
As for `Oc1cccc(-c2nc(-c3ccccc3)[nH]c2-c2ccncc2)c1`, the figure is 9.92%; as for `Cc1ccc(O)cc1Nc1ccnc2ccc(S(C)(=O)=O)cc12`, 82.7%.
With `CCS(=O)(=O)c1ccc(OC)c(Nc2nccc(N(C)c3ccc4c(C)n[nH]c4c3)n2)c1`, the inhibition was 27%.
Under `NS(=O)(=O)c1cccc(-c2cc3ccncc3cc2OCc2ccccc2)c1` stands 8.79%.
